This note sets out measurements from the supplement of paper PMC12532568.

Structures can show the parent of a compound that is named as a salt.

This experiment relates to Danio rerio larvae Tg(actc1b:ZsGreen-LC3), 3 dpf. Description: LC3 puncta relative area vs vehicle, with NH4Cl (autophagic flux) (log2 fold change); higher = more autophagy. The note with it: 10 µM; treatment time 16 h; NH4Cl: + 100 mM, 4 h. The protocol: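 Transgenic Tg(actc1b:ZsGreen-map1lc3) zebrafish larvae (2 dpf) were treated for 16 h with Tocris library compounds at 10 µM (n = 12 larvae per compound). Skeletal-muscle LC3 puncta area relative to body area was measured by high-content confocal imaging before and after 4 h of 100 mM NH4Cl (autophagic flux), normalised to vehicle (DMSO), and reported as log2 fold change.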
`CC(=O)N1CC[N+](C)(C)CC1` [4-Acetyl-1,1-dimethylpiperazinium iodide]: the “LC3 puncta (log2)” value was 0.151.

Consider `CCCN(C/C=C/I)C1CCc2ccc(O)cc2C1` (configuration not stated) [7-Hydroxy-PIPAT maleate], for which the “LC3 puncta (log2)” value stood at 0.264.

Take `C=CCN1CC[C@]23c4c5ccc(O)c4O[C@H]2C(=O)CC[C@@]3(O)[C@H]1C5` [Naloxone hydrochloride]: the “LC3 puncta (log2)” value is 0.232.

With `CN(C(=O)Cc1ccccc1)C(CN1CCCC1)c1ccccc1` (configuration not stated) [N-MPPP Hydrochloride], the “LC3 puncta (log2)” value turned out to be 0.566.

As for `O=C(Cc1ccc(Cl)c(Cl)c1)N1CCCCC1CN1CCCC1` (configuration not stated), the “LC3 puncta (log2)” value turned out to be 0.493.

As for `COc1ccc(C(=O)N2CCCC2=O)cc1` [Aniracetam], the “LC3 puncta (log2)” value was 0.0699.

On to `Cc1[nH]c2ccc(O)cc2c1CCN` [2-Methyl-5-hydroxytryptamine hydrochloride], for which the “LC3 puncta (log2)” value came to 0.337.

As to `N[C@@H](Cn1oc(=O)[nH]c1=O)C(=O)O` [L-Quisqualic acid], the “LC3 puncta (log2)” value was found to be 0.686.

`Clc1cccc(SC2CCNCC2)n1` [Anpirtoline hydrochloride]: the “LC3 puncta (log2)” value stood at 0.148.

Consider `CCCN(CCC)[C@@H]1CCc2c(OC)cccc2[C@@H]1C` [(+)-UH 232 maleate], for which the “LC3 puncta (log2)” value was 0.738.

Consider `c1ccc2c(c1)OCC(C1=NCCN1)O2` (configuration not stated) [Idazoxan hydrochloride], for which the “LC3 puncta (log2)” value was found to be 0.662.

As to `CCCN(CCC)C1CCc2cccc(O)c2C1` (configuration not stated) [8-Hydroxy-DPAT hydrobromide], the “LC3 puncta (log2)” value was 0.325.

As for `C=CCN1C[C@H](C)N([C@H](c2ccc(C(=O)N(CC)CC)cc2)c2cccc(OC)c2)C[C@H]1C`, the “LC3 puncta (log2)” value worked out at 0.846.

For `CN(C(=O)Cc1ccc(Cl)c(Cl)c1)[C@H](CN1CCCC1)c1ccccc1` [ICI 199,441 hydrochloride], the “LC3 puncta (log2)” value was 0.486.

As to `c1ccc(CC(c2ccccc2)N2CCCCC2)cc1` (configuration not stated) [(?)-1-(1,2-Diphenylethyl)piperidine maleate], the “LC3 puncta (log2)” value worked out at 0.216.

Turning to `Cc1nc(N)sc1CCN` [Amthamine dihydrobromide], the “LC3 puncta (log2)” value stood at 0.697.

Regarding `NCC(CS(=O)(=O)O)c1ccc(Cl)cc1` (configuration not stated) [Saclofen], the “LC3 puncta (log2)” value was -0.0138.

`Cc1onc(O)c1C[C@H](N)C(=O)O`: the “LC3 puncta (log2)” value is 0.29.

On to `OC1CCCCC1N1CCC(c2ccccc2)CC1` (configuration not stated) [(?)-Vesamicol hydrochloride], for which the “LC3 puncta (log2)” value came to 0.751.

Take `CC(CN)CC(=O)O` (configuration not stated) [3-Methyl-GABA]: the “LC3 puncta (log2)” value came out at 0.425.

With `N=C(NCc1ccc(Cl)cc1)SCCCc1c[nH]cn1` [Clobenpropit dihydrobromide], the “LC3 puncta (log2)” value amounted to 0.922.

`c1ccc(CCCCN2CCC(c3ccccc3)CC2)cc1` [4-PPBP maleate]: the “LC3 puncta (log2)” value came out at 0.486.

Consider `COC(=O)[C@@H](N)CCCNC(=N)N[N+](=O)[O-]` [L-NAME hydrochloride], for which the “LC3 puncta (log2)” value was determined as 0.657.

As for `Oc1ccc2c3c1O[C@H]1c4c(c5ccccc5n4Cc4ccccc4)C[C@@]4(O)C(C2)N(CC2CC2)CC[C@]314` [N-Benzylnaltrindole hydrochloride], the “LC3 puncta (log2)” value turned out to be 0.945.

As for `c1ccc2nc(N3CCNCC3)ccc2c1` [Quipazine dimaleate], the “LC3 puncta (log2)” value is 0.278.

On to `CC[N+](CC)(CCCNC1=CC(=O)C(NCCC[N+](CC)(CC)Cc2ccccc2)=CC1=O)Cc1ccccc1` [Benzoquinonium dibromide], for which the “LC3 puncta (log2)” value stood at 0.386.

Consider `O=C1CCCN1CC#CCN1CCCC1` [Oxotremorine sesquifumarate], for which the “LC3 puncta (log2)” value stood at 0.192.
